Usually inhibition stands for the change of the read-out against control, counted positive when it falls.

The text below walks through data of PubChem BioAssay AID778 (Sanford-Burnham Center for Chemical Genomics, 2007).

Molecules are shown by their SMILES. The whole screen tested about 96,000 compounds, of which about 20,000 (21%) were called active. Only a sample is shown. Values without a mark were called inactive.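 Rule for the calls: active = CYP2C19 inhibition above a set limit at 5 µM in the primary screen (cut at about 50% in these data); inactive = the rest.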

In the assay the target is Cytochrome P450 2C19 (Homo sapiens) (UniProt P33261). The experiment in a line: blockers of cytochrome P450 2C19 activity – biochemical, luminescence, ADME assay, primary screen (AID 778).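 Note: plate controls were negative control wells for no effect and 2.5 mM tranylcypromine positive control for full effect.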 The following applies: CYP2C19 Supersomes, luciferin-H EGE luminescence, 30 min; at 5 µM; active compounds read high.
Sequence of Cytochrome P450 2C19 (Homo sapiens) (P33261 whole entry, looked up): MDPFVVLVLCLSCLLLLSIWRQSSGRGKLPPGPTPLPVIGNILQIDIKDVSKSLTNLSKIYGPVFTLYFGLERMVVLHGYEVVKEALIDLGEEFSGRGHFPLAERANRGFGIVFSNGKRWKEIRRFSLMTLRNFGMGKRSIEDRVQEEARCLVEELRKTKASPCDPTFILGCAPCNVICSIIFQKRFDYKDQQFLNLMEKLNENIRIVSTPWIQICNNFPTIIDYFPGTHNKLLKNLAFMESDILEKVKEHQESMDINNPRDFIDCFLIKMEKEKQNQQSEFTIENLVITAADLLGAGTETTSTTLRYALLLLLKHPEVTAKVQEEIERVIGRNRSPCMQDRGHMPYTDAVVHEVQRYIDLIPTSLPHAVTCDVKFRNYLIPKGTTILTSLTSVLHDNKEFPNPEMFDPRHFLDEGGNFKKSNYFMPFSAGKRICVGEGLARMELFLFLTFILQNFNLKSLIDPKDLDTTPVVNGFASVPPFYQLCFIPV
On to `COC(=O)c1c(CCl)noc1C(=O)NC(C)C`, for which the inhibition is 10.5%.
Take `COc1ccc(CCNC(=O)C2CCCN(Cc3nc(-c4cccc(Cl)c4)oc3C)C2)cc1OC` (configuration not stated): the inhibition was 87.1% (active).
With `CC(C)(C)C(=O)Nc1ccc(C(=O)N/N=C/c2ccccc2OC(=O)c2ccc(Cl)cc2Cl)cc1`, the inhibition is 42.1%.
Turning to `O=C(/C=C\NCC(=O)c1ccccc1)c1ccccc1`, the inhibition was 46.4%.
For `CCOc1ccc(C(=O)NC(C(=O)NCc2ccccn2)C(C)C)cc1` (configuration not stated), the inhibition was 26.7%.
For the molecule `Cc1nc2c(-c3ccc(F)cc3)c(C)nn2c(C)c1CCC(=O)N1CCN(c2ccccn2)CC1`, the inhibition is 54.1% (active).
To `CCc1ccc(N2CC(C(=O)NC3=NCCS3)CC2=O)cc1` (configuration not stated) belongs -1.1%.
With `FC(F)(F)c1cccc(-c2cc3ccccc3nc2N2CCCC2)c1`, the inhibition is 16.1%.
Consider `Cc1nc2ccc(S(=O)(=O)NCC(=O)O)cc2s1`, for which the inhibition was -10.3%.
Consider `CCOCCCNC(=O)c1c[nH]c2cc(C)ccc2c1=O`, for which the inhibition is -3.9%.
`O=C(Cn1nc(Cc2cccnc2)c2ccccc2c1=O)NCC1COc2ccccc2O1` (configuration not stated): the inhibition is 36.1%.
For `CCn1cc(C(=O)NCc2ccc(OC)cc2OC)c(=O)c2ccc(C)nc21`, the inhibition was 66.3% (active).
As for `CSc1nc(N(C)NC(=O)c2cccc(C)c2)c2ccccc2n1`, the inhibition was 77% (active).
On to `COc1ccc(Br)cc1S(=O)(=O)N1CCN=C1C`, for which the inhibition was 40.3%.
To `Cc1c(NC(=O)/C=C/C(=O)O)cccc1[N+](=O)[O-]` belongs 26.2%; to `NC(=O)COc1ccc2c3c(c(=O)oc2c1)CCCCC3`, -3.8%.
With `CC1(C)CC(=O)C(C=NCc2cccnc2)=C(O)C1`, the inhibition is 14.2%.
As for `Cc1c(C)c2cc3c4c(oc3c(C)c2oc1=O)CCCC4`, the inhibition was -0.1%.
On to `CC1(C)C/C(=C(/C#N)C(N)=O)CCO1`, for which the inhibition was -16.7%.
To `COc1ccccc1CNC(=O)C1CCN(S(C)(=O)=O)CC1` belongs 2.2%.
Consider `Cn1c2c(c(=O)n(C)c1=O)C(c1ccc(O)cc1)Nc1ccccc1O2` (configuration not stated), for which the inhibition was 2%.
In the case of `O=C(CNC(=O)c1ccccc1)NCC(=O)OCc1ccc(Cl)cc1`, the inhibition is 7.3%.
For `O=C(CNCCO)NC12CC3CC(CC(C3)C1)C2`, the inhibition was 0.8%.
As for `c1ccc(-n2nnnc2NC2CCCCCC2)cc1`, the inhibition is 33.5%.
Consider `CC1=NN(C(=O)c2ccccc2Br)C(O)(c2cccnc2)C1` (configuration not stated), for which the inhibition was 16.7%.
For `O=C(CC(NS(=O)(=O)c1ccc(Cl)cc1)c1ccco1)NC1CCCC1` (configuration not stated), the inhibition was 62.5% (active).
As to `CCCC(C(=O)n1nc(C)cc1C)C(NS(=O)(=O)c1ccc(C)cc1)c1ccccc1` (configuration not stated), the inhibition is 43.5%.
In the case of `CC(C)(C)C(=O)c1cnc(Nc2ccccc2)s1`, the inhibition is 36.7%.
As to `CN(C)/C=C1/Nc2ccccc2C1=O`, the inhibition is 14.3%.
In the case of `COC(CNC(=O)Cn1ncc2ccsc2c1=O)OC`, the inhibition is 2.1%.
The result for `O=c1[nH]c(-c2ccccc2)c(-c2ccccc2)[nH]1` reads 1.3%; that for `COC(=O)C(C)Oc1ccc2c(-c3cccc([N+](=O)[O-])c3)cc(=O)oc2c1` (configuration not stated), 28.8%; that for `CC1=CC(C)(C)N(C(=O)CSc2nnc(-c3ccccc3)o2)c2ccc(C)cc21`, 25.2%.
To `CC(C)(C)c1ccc(C(=O)CSc2ncn[nH]2)cc1` belongs 23%; to `CCC1(C)Cc2c(sc3nc(SC)nc(N)c23)CO1` (configuration not stated), 80.9% (active).
With `O=C(NCc1ccccn1)c1c(O)c2c([nH]c1=O)CCCC2`, the inhibition is 11.7%.
Take `COc1ccc(NC(=S)N2N=CCC2c2ccccc2)cc1` (configuration not stated): the inhibition was 41.5%.
For the molecule `Cc1cc(C=O)c(C)n1-c1ccc(NC2CCCCC2)c([N+](=O)[O-])c1`, the inhibition is -2.5%.
The result for `Nc1ccc(Oc2ccc(Cl)cc2)cc1` reads 85.1% (active).
As for `COc1ccc(C2C(C#N)=C(N)Oc3cc(N)ccc32)cc1OC` (configuration not stated), the inhibition is 74.9% (active).
Take `N#C/C(=C\c1ccccc1)c1n[nH]c(Cn2cncn2)n1`: the inhibition is 23.3%.
The result for `CC(C)(C)n1nnnc1C(c1ccc(F)cc1)N1CCN(Cc2ccc3c(c2)OCO3)CC1` (configuration not stated) reads 25.1%.
In the case of `O=C(O)CC(c1ccccc1)n1cnnn1` (configuration not stated), the inhibition is -12.4%.
Turning to `COc1ccc(NC(=O)Nc2ccc3nsnc3c2)cc1`, the inhibition was 20.3%.
The result for `COc1ccc(-c2cc(C3CCN(c4ncccc4[N+](=O)[O-])CC3)[nH]n2)cc1` reads 84.8% (active); that for `COc1ccc(CCn2nnnc2C(c2ccccc2)N2CCN(C)CC2)cc1OC` (configuration not stated), 2.7%.
Turning to `CCn1c(SCC(=O)c2ccc3ccccc3c2)nnc1-c1cccs1`, the inhibition was 15.7%.
To `CC(C)OC(=O)c1sc2nc3c(cc2c1N)C(=O)CCC3` belongs 7.1%; to `O=C(COC(=O)c1ccc2c(c1)OCCO2)NCc1ccccc1`, 6.9%; to `O=C(c1ccc(S(=O)(=O)N2CCOCC2)cc1)N1CCN(c2ccccc2)CC1`, -4.7%.
For `CCCNS(=O)(=O)c1ccc2c(c1)CCCN2C(C)=O`, the inhibition is 0.6%.
To `CCOc1nnc(C)c2c(C)n(-c3cccc(Cl)c3)nc12` belongs 45.7%.
With `CC1CCC(N2CC(=O)N(Cc3ccc4c(c3)OCO4)C(c3ccc(F)cc3)C2=O)CC1` (configuration not stated), the inhibition is 20.3%.
To `CCOC(=O)CN(Cc1ccc(OC)c(OC)c1)S(=O)(=O)c1ccc(OC)cc1` belongs 81.1% (active); to `CCOC(=O)N1CCN(C(=O)c2n[nH]c(=O)c3ccccc23)CC1`, -2.6%; to `Cc1ccnc(N2CCN(C(=O)CSc3nc4ccccc4nc3N3CCCCC3)CC2)c1`, 79.1% (active).
Regarding `Cc1nnc(N(Cc2ccco2)C(=O)c2ccno2)s1`, the inhibition was 80.5% (active).
With `c1ccc(Nc2nc(N3CCOCC3)c3ccccc3n2)cc1`, the inhibition was 55.6% (active).
As to `Cc1ccc(CCN2CC(C(=O)O)CC2=O)cc1` (configuration not stated), the inhibition is -0.5%.
As for `COc1ccc2c(c1)CCc1c(C(=O)Nc3c(C)n(C)n(-c4ccccc4)c3=O)noc1-2`, the inhibition is 25.7%.
On to `Cc1nc(N2CCOCC2)nc2c1CCCC2`, for which the inhibition is 28.5%.
For the molecule `CSc1ccc(Cl)c(C(=O)OCC(=O)N2CC(C)OC(C)C2)c1` (configuration not stated), the inhibition was 12.4%.
To `CCOC(=O)C1CN(S(=O)(=O)c2ccc(F)cc2)C1` belongs 43.8%; to `CCc1nnc(NS(=O)(=O)c2ccc(NS(=O)(=O)c3ccccc3)cc2)s1`, -6.3%; to `c1ccc(CSCCc2ccncc2)cc1`, 99.8% (active).
Take `COc1ccc(C)cc1NC(=O)CCS(=O)(=O)c1cccc2nonc12`: the inhibition is 82.1% (active).
Take `Cc1cccc(N2CCN(C(=O)CN(C)S(=O)(=O)c3ccc4c(c3)CCC(=O)N4)CC2)c1C`: the inhibition is 6.3%.
In the case of `O=C1COc2ccc(NC(=O)N3CCN(c4ccc(F)cc4)CC3)cc2N1`, the inhibition is 8%.
With `CCCCN(CCCC)C(=O)CCS(=O)(=O)c1ccc2c(c1)n(C)c(=O)c(=O)n2C`, the inhibition was 3.1%.
Turning to `O=C(Cn1ccc([N+](=O)[O-])n1)NCc1cccs1`, the inhibition was 0.6%.
For `CC(C)(C)NC(=O)c1cc(NC(=O)c2ccco2)cc(NC(=O)c2ccco2)c1`, the inhibition is 20.8%.
For the molecule `COc1ccc(Cc2nnc(SCC(=O)c3cccc([N+](=O)[O-])c3)n2C)cc1`, the inhibition is 15.5%.
Regarding `Cn1cccc1Cc1nnc(SCC(=O)NCc2ccc3c(c2)OCO3)n1CCc1ccccc1`, the inhibition is 88.3% (active).
As for `CC1(C)CC(=O)c2sc(N)nc2C1`, the inhibition is 23.6%.
On to `COc1ccc2[nH]c(C)c(CCN(Cc3cccs3)C(=S)Nc3ccccc3OC)c2c1`, for which the inhibition is 25.1%.
On to `CCn1c(CSc2nncn2-c2ccc(OC)cc2)nc2cc(S(=O)(=O)N(C)C)ccc21`, for which the inhibition was 21.5%.
On to `COc1cccc(C(=O)Nc2ccc(NC(=O)c3ccco3)cn2)c1`, for which the inhibition was 38.7%.
Regarding `O=C(CN1C(=O)NC(Cc2ccccc2)(Cc2ccccc2)C1=O)NCC1CCCCC1`, the inhibition is 41.6%.
As to `COC(=O)Nc1ncc(CN2CCCCC2)s1`, the inhibition was -1.3%.
For the molecule `Cc1noc(C)c1CSCC(=O)Nc1nc2ccc(Oc3ccccc3)cc2s1`, the inhibition is 40.8%.
`CCOC(=O)c1cnc2sccn2c1=O`: the inhibition is -11.8%.
Turning to `CC(C)(C)c1cc2cccnc2n1Cc1ccccc1`, the inhibition was 13.8%.
Regarding `CCn1c(Cc2ccccc2)nnc1SCc1nc2ccccc2c(=O)[nH]1`, the inhibition was 70.3% (active).
To `CC1Cc2ccccc2N1C(=O)CSc1nnc(-c2ccc(S(=O)(=O)N3CCCCC3)cc2)o1` (configuration not stated) belongs 12.5%.
Regarding `CCOC(=O)C1Cn2c(nc3c(c2=O)C(C)(CC)Cc2ccccc2-3)S1` (configuration not stated), the inhibition is 97.8% (active).
Take `CCOc1ccc(N(CC(=O)NCc2ccc(OC)cc2)S(=O)(=O)c2c(C)noc2C)cc1`: the inhibition was 15.3%.
With `Cc1ccc(-c2nnc(SC(C)C#N)n2N)cc1` (configuration not stated), the inhibition is 9%.
With `CCOC(=O)c1sc(NC(=O)CCN2CCOCC2)c(C(=O)OCC)c1C`, the inhibition was 35.2%.
As for `Cc1cc(=O)oc(C)c1C(=O)N1CCCCC1`, the inhibition was 20.5%.
For `CCC(C)N1C(=O)S/C(=C/c2ccc(Sc3nc4ccccc4[nH]3)o2)C1=O` (configuration not stated), the inhibition is 43.3%.
The result for `CCOC(=O)CCc1c(C)c2ccc(OCc3nn[nH]n3)c(C)c2oc1=O` reads 0%; that for `COc1ccc(NC(=O)/C(Cl)=C(/Cl)S(=O)Cc2ccc(C)cc2)cn1` (configuration not stated), 33.8%; that for `Cc1ccc(S(=O)(=O)Nc2ccc3ncccc3c2)cc1`, 89.8% (active).
Regarding `CC(C)N(c1ccccc1)c1ncnc(NCCC(=O)O)c1[N+](=O)[O-]`, the inhibition was 55% (active).
`Cc1ccc(-n2ncc3c(N4CCN(c5ccc(F)cc5)CC4)ncnc32)c(C)c1`: the inhibition is -22.2%.
Consider `CO/N=C(/CS(=O)(=O)c1ccc(Br)cc1)c1ccc(OC)cc1`, for which the inhibition is 100% (active).
For the molecule `CCOc1cc(N2CCOCC2)c(OCC)cc1NC(=O)COc1cccc2cccnc12`, the inhibition is 3.8%.
`O=C(CN1CCN(c2nc(-c3ccccc3)cs2)CC1)NCc1ccc2c(c1)OCO2`: the inhibition is 91.6% (active).
For the molecule `Cc1ccc(C(=O)c2c(NC(=O)c3ccccc3)sc(C)c2C)cc1`, the inhibition was 23.7%.
For `Cc1csc(NC(=O)CN2CCCCCC2)n1`, the inhibition was 22.8%.
Regarding `CC(C)Oc1ccc(CCc2n[nH]c(=S)n2Cc2ccccc2)cc1`, the inhibition is 16.7%.
Turning to `COCCOCCn1cnc2ccccc21`, the inhibition was -2.7%.
